Data published in PubChem BioAssay (Tox21).
Records with an inconclusive call do not appear. The source made the active and inactive calls. Unless noted, calls come from the whole dose curve; as a rule, active = well fitted curve in the direction sought with a large enough effect in the repeat runs; inconclusive = weak or mixed curves; inactive = no such curve, though single readings can be large; an effect the other way counts as inactive or inconclusive.

Legend:
[1] = molecular target: Progesterone receptor (Homo sapiens) (UniProt P06401); test: qHTS assay to identify small molecule agonists of the progesterone receptor (PR) signaling pathway (AID 1346784; calls by dose curve; note: nearly all actives have a fitted effect of over 30% in size)
Outline: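 Agonist qHTS: compounds pinned onto 3,000 PR-UAS-bla HEK 293T cells per well in charcoal-stripped serum medium, 16hr at 37C, then beta-lactamase activity measured by LiveBLAzer FRET fluorescence after 2 hours at room temperature.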

[2] = molecular target: Progesterone receptor (Homo sapiens) (UniProt P06401); test: qHTS assay to identify small molecule antagonists of the progesterone receptor (PR) signaling pathway (AID 1346795; active = well fitted inhibition curve with a large enough effect in the signal ratio in the repeat runs, not every such curve was filed as active; the % refers to the signal ratio)
Outline: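 Antagonist mode with agonist R5020 at 1 nM final and 16 hr incubation at 37C. Reporter was beta-lactamase driven by UAS in HEK293T (PR-UAS-bla), 2% charcoal-stripped serum; signal from LiveBLAzer FRET substrate, 2 hr at room temperature.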

[3] = qHTS assay to identify small molecule antagonists of the progesterone receptor (PR) signaling pathway - cell viability counter screen (AID 1346798); note: series mostly up to about 92 µM; nearly all actives have a fitted effect of over 50% in size
Outline: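 Cytotoxicity read as CellTiter-Glo luminescence (30 min, room temperature) in the same wells as the beta-lactamase readout. HEK293T PR-UAS-bla cells in charcoal-stripped 2% FBS received compound and R5020, then 16 h at 37C, 5% CO2.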

[4] = qHTS assay to identify small molecule agonists of the progesterone receptor (PR) signaling pathway - cell viability counter screen (AID 1346799; calls by dose curve; note: nearly all actives have a fitted effect of over 45% in size)
Outline: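 Cytotoxicity measured by CellTiter-Glo luminescence (30 min, RT) in the same wells as the PR beta-lactamase agonist read. Those HEK293T cells had 16 h compound treatment at 37 C in 2% charcoal-stripped FBS medium.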

[5] = qHTS assay to identify small molecule antagonists of the TGF-beta/Smad signaling pathway - cell viability counter screen (AID 1346824); note: nearly all actives have a fitted effect of over 50% in size
Outline: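 SBE-bla HEK 293T cells, incubated overnight, then compound plus 0.25 ng/mL TGF-beta1 (stock added) for 5 hr at 37 C. Viability was read in the same wells by CellTiter-Glo luminescence after 30 min at room temperature.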

[6] = qHTS assay to identify small molecule agonists of the TGF-beta/Smad signaling pathway - cell viability counter screen (AID 1346829); note: top concentration of the series differs between compounds; nearly all actives have a fitted effect of over 45% in size
Outline: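 HEK 293T SBE-bla line, 5 hr compound exposure at 37 C, multiplexed CellTiter-Glo viability read by luminescence.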

[7] = qHTS assay to identify small molecule agonists of the TGF-beta/Smad signaling pathway (AID 1346859; active = well fitted activation curve with a large enough effect in the signal ratio in the repeat runs, not every such curve was filed as active; the % refers to the signal ratio; note: series mostly up to about 77 µM)
Outline: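 Fluorescence (ex 405 nm; em 460 and 530 nm) was read 2 h after LiveBLAzer FRET substrate at RT. The preceding compound treatment of overnight-plated SBE-bla HEK293T cells lasted 5 h at 37 C.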

[8] = Human pregnane X receptor (PXR) small molecule agonists, qHTS cell viability counter screen (AID 1346977); note: nearly all actives have a fitted effect of over 50% in size
Outline: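 Same-well viability read: CellTiter-Fluor added after 23 hr compound exposure, fluorescence measured 1 hr later. Cells were PXR-Luc HepG2 seeded at 2,000/well in 5% charcoal-stripped FBS medium, rested 5 hr before dosing at 37 C.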

[9] = molecular target: Thyrotropin-releasing hormone receptor (Homo sapiens) (UniProt P34981); test: qHTS assay to identify small molecule antagonists of the thyrotropin-releasing hormone receptor (TRHR) signaling pathway (AID 1346877; active = well fitted inhibition curve with a large enough effect in the repeat runs, not every such curve was filed as active; note: series mostly up to about 51 µM)
Outline: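 Following an 18 h incubation at 37 °C and a 2 h calcium dye load, TRHR-HEK293 cells were exposed to compound (5 min, room temperature) and challenged with TRH, 1 nM final.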

[10] = molecular target: Thyrotropin-releasing hormone receptor (Homo sapiens) (UniProt P34981); test: qHTS assay to identify small molecule agonists of the thyrotropin-releasing hormone receptor (TRHR) signaling pathway (AID 1346891; calls by dose curve; note: series mostly up to about 58 µM)
Outline: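 Agonist-mode intracellular calcium readout: kinetic fluorescence over 3 min at 1 s intervals after compound addition to TRHR-HEK293 cells (18 h seeded, 2 h dye-loaded at 37 C). Fifteen concentrations, triplicates.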
% is set by controls: 0 for no effect and ±100 for the full control effect.

Chain of Progesterone receptor (Homo sapiens) (P06401 whole entry, looked up): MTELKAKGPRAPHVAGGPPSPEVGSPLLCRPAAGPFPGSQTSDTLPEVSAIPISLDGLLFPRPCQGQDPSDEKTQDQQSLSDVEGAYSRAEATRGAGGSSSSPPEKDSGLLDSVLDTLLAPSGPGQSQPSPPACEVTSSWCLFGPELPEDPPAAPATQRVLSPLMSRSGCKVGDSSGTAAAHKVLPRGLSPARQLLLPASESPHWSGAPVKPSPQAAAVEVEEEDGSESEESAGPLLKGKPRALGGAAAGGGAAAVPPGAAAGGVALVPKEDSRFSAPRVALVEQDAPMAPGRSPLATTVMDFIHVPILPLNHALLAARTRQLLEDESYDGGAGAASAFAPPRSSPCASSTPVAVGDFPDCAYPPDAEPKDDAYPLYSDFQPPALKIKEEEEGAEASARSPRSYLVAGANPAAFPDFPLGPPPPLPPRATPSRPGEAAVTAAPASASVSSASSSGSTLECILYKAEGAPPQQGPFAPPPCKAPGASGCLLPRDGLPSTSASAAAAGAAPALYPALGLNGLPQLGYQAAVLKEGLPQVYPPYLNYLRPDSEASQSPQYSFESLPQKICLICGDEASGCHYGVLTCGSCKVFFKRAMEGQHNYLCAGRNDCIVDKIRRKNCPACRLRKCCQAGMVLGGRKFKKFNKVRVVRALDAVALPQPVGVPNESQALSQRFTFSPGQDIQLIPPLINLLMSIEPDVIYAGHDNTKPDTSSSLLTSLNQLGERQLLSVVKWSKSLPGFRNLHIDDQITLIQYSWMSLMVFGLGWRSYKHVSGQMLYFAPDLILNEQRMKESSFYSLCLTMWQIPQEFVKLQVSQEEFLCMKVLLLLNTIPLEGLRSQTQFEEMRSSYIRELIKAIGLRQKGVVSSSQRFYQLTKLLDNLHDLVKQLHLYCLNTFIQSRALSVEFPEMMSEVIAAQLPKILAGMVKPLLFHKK
Chain of Thyrotropin-releasing hormone receptor (Homo sapiens) (P34981 whole entry, looked up): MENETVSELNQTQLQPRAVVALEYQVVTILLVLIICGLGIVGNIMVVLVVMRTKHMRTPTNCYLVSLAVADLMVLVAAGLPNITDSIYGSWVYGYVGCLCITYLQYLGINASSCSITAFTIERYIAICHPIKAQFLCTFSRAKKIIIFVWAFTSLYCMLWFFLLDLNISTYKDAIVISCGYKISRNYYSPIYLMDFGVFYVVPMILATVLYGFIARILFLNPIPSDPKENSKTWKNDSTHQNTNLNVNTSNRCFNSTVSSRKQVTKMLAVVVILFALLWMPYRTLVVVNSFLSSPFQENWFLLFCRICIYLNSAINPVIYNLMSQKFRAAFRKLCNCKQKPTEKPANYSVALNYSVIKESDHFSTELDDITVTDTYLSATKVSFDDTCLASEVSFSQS

C[N+]1(CC2COC(c3ccccc3)(C3CCCCC3)O2)CCCCC1 (stereo unspecified)
inactive: Potency [1] | Potency [2] | Potency [3] | Potency [4] | Potency [5] | outcome [6] | Potency [7] | Potency [8]

C1CCCNCCC1
inactive: Potency [1] | Potency [2] | Potency [3] | Potency [4] | Potency [5] | outcome [6] | Potency [7] | Potency [8]

CCC(C)(C)CC
inactive: Potency [1] | Potency [2] | Potency [3] | Potency [4] | Potency [5] | outcome [6] | Potency [8]

CCN(CC)CCNC(=O)c1cc(Br)c(N)cc1OC
inactive: Potency [1] | Potency [2] | Potency [3] | Potency [4] | Potency [5] | outcome [6] | outcome [9] | Potency [10] | Potency [8]

Cc1ccc(C(C)OC(=O)C2(C)CCC(C(=O)O)C2(C)C)cc1 (stereo unspecified)
inactive: Potency [1] | Potency [2] | Potency [3] | Potency [4] | Potency [5] | outcome [6] | Potency [7] | Potency [8]

C[N+](C)(C)CCOC(=O)CCC(=O)OCC[N+](C)(C)C
inactive: Potency [1] | Potency [2] | Potency [3] | Potency [4] | Potency [5] | Potency [7] | outcome [9] | Potency [10] | Potency [8]

O=C(NCCO[N+](=O)[O-])c1cccnc1
inactive: Potency [1] | Potency [2] | Potency [3] | Potency [4] | Potency [5] | outcome [6] | Potency [10] | Potency [8]

O=C(O)C1(C(=O)O)CCC1.[NH2-].[NH2-].[Pt+2]
inactive: Potency [1] | Potency [2] | Potency [3] | Potency [4] | Potency [5] | outcome [6] | Potency [7] | Potency [8]

CC1=CC=C(C(C)C)CC1
inactive: Potency [1] | Potency [2] | Potency [3] | Potency [4] | Potency [5] | outcome [6] | Potency [7] | Potency [8]

CC(=O)[O][Al][O]C(C)=O
inactive: Potency [1] | Potency [2] | Potency [3] | Potency [4] | Potency [5] | outcome [6] | Potency [8]

C=CCOC(=O)CCC1CCCCC1
inactive: Potency [1] | Potency [2] | Potency [3] | Potency [4] | Potency [5] | outcome [6] | outcome [9] | Potency [10] | Potency [8]

c1ccc(CNCCNCc2ccccc2)cc1
inactive: Potency [1] | Potency [2] | Potency [3] | Potency [4] | Potency [5] | Potency [7] | outcome [9] | Potency [10] | Potency [8]

CN1Cc2cc(C(=O)N3CCC(C4CCNCC4)CC3)ccc2NC(CC(=O)O)C1=O (stereo unspecified)
inactive: Potency [1] | Potency [2] | Potency [3] | Potency [4] | Potency [5] | Potency [7] | outcome [9] | Potency [10] | Potency [8]

CC[N+]1(CC)CCC(=C(c2ccccc2)c2ccccc2)C1C (stereo unspecified)
inactive: Potency [1] | Potency [2] | Potency [3] | Potency [4] | Potency [5] | outcome [6] | Potency [7] | Potency [8]

Cc1ccc(C(=O)Oc2ccc(C(O)CNC(C)(C)C)cc2OC(=O)c2ccc(C)cc2)cc1 (stereo unspecified)
inactive: Potency [1] | Potency [2] | Potency [3] | Potency [4] | Potency [5] | outcome [6] | Potency [10] | Potency [8]

CCCCOC(=O)CCCCCCCC(=O)OCCCC
inactive: Potency [1] | Potency [2] | Potency [3] | Potency [4] | Potency [5] | outcome [6] | Potency [7] | Potency [8]

CCCCC1=NC2(CCCC2)C(=O)N1Cc1ccc(-c2ccccc2-c2nn[nH]n2)cc1
inactive: Potency [1] | Potency [2] | Potency [3] | Potency [4] | Potency [5] | outcome [6] | Potency [8]

CC(COCCO)OCCO (stereo unspecified)
inactive: Potency [1] | Potency [2] | Potency [3] | Potency [4] | Potency [5] | outcome [6] | outcome [9] | Potency [10] | Potency [8]

CC(C)O.CC(C)O.CCOC(=O)/C=C(\C)O.CCOC(=O)/C=C(\C)O.[Ti]
inactive: Potency [1] | Potency [2] | Potency [3] | Potency [4] | Potency [5] | outcome [6] | Potency [7] | Potency [8]

COCCCN1CCC(NC(=O)c2cc(Cl)c(N)c3c2OCC3)CC1
inactive: Potency [1] | Potency [2] | Potency [3] | Potency [4] | Potency [5] | outcome [6] | Potency [7] | Potency [8]

CCC(CC)Nc1ccc(C)c(C)c1
inactive: Potency [1] | Potency [2] | Potency [3] | Potency [4] | Potency [5] | outcome [6] | outcome [9] | Potency [10] | Potency [8]

CCCCCCCCO[C@@H]1O[C@H](CO)[C@@H](O)[C@H](O)[C@H]1O
inactive: Potency [1] | Potency [2] | Potency [3] | Potency [4] | Potency [5] | outcome [6] | Potency [7] | Potency [8]

NC(N)=NCCC[C@H](N)C(=O)O
inactive: activation [1] -0.127% [at 8.39 µM] | activity change, negative = inhibition [2] 7.3% [at 8.39 µM] | activity change, negative = cytotoxicity [3] -0.687% [at 8.39 µM] | activity change, negative = cytotoxicity [4] -1.33% [at 8.39 µM] | viability change, negative = cytotoxic [5] 7.48% [at 6.97 µM] | activity change, negative = cytotoxicity [6] 6.19% [at 6.97 µM] | activation [7] 2.75% [at 6.97 µM] | activity change, negative = cytotoxicity [8] 6.78% [at 8.39 µM]

CCCCO
inactive: Potency [1] | Potency [2] | Potency [3] | Potency [4] | Potency [5] | outcome [6] | Potency [7] | Potency [8]
